High-throughput results from PubChem BioAssay.
hcDAF-12 act: H. contortus DAF-12 activation, primary screen | hit rate 1.4% among 370,000 | HEK293 hcDAF-12 lit1-tk-luc reporter, luminescence; 0% DMSO, 100% Δ7-dafachronic acid | activation, % at 6.8 µM | AID 652067;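 active means activation above the mean of all tested compounds plus 3 SD, cut at about 5.5% in these data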;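 further: 100% = response to 3 µM Δ7-dafachronic acid high control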
SMARCA2 act: SMARCA2 function activation, primary screen; MG213 cells, MMTV-luciferase reporter, dexamethasone, overnight; activation, % at 9.1 µM; hit rate 1% among 370,000; AID 652017; in the data active means activation above about 7.8%;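 further: 0% = vehicle wells and 100% = reference activator wells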
DAX1 inh-1: DAX1 (NR0B1) inhibition, primary screen; HEK293T StAR-luciferase reporter, SF-1/DAX-1 repression relief; inhibition, % at 6.8 µM; hit rate 1.1% among 370,000; AID 652010;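 active means inhibition above the mean over all tested compounds plus 3 SD, cut at about 3.6% in these data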;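 further: 0% = DAX-1 cells with DMSO and 100% = cells lacking DAX-1 with DMSO; higher inhibition means more luminescence from relief of DAX-1 repression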
DAX1 inh-2: inhibits human nuclear receptor DAX1. P51843. HEK293 Gal4-DAX1 luciferase reporter, luminescence. inhibition, % at 6.75 µM. hit rate 0.99% among 340,000;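 active means inhibition above the mean over all tested compounds plus 3 SD, cut at about 4.2% in these data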;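 further: 0% = DAX1-transfected cells with DMSO and 100% = empty-vector control cells with DMSO; inhibition shows as a rise in luminescence from relieved DAX1 repression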
Target sequence (P51843 207-470 limits assumed): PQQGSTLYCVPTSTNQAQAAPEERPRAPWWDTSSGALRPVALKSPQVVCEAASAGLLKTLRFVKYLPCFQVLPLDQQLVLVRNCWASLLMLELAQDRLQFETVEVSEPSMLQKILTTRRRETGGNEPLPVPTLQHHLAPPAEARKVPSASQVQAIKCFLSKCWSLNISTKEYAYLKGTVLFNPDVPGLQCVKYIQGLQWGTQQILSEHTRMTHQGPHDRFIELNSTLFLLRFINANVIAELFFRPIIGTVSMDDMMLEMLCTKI
ssDAF12 agonist: activates DAF-12 receptor from parasite S. stercoralis. HEK293 ssDAF-12/GRIP1 lit1-tk-luc reporter, luminescence; % of 3 µM dafachronic acid response. activation, % at 6.8 µM. hit rate 1% among 370,000;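 active means activation above the mean over all tested compounds plus 3 SD, cut at about 0.9% in these data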;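 further: 0% = DMSO-only wells and 100% = 3 µM delta7-dafachronic acid wells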
hgDAF12 agonist: hgDAF-12 agonism, primary luciferase screen. HEK293 GAL4-hgDAF12 UAS-luciferase reporter, agonist luminescence; normalized to butyrate control. activation, % at 6.8 µM. hit rate 1.8% among 370,000;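 active means activation above a cutoff set at the mean of all screened compounds plus 3 SD, cut at about 10% in these data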;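 further: 0% = DMSO wells and 100% = sodium butyrate wells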
hgDAF12 ag: hgDAF-12 agonism, confirmation assay | shares compounds with hgDAF12 agonist | HEK293 GAL4-hgDAF12 luciferase reporter, agonist mode; percent of butyrate response | activation, % at 6.8 µM | hit rate 80% among 3,300;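 active means mean activation over triplicate wells above the hit cutoff derived from the earlier primary screen, cut at about 11% in these data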;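 further: 0% = DMSO low control and 100% = 2 mM sodium butyrate high control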
LXRb DAF12 ctr: LXR-beta agonism as DAF-12 counter-screen | shares compounds with hgDAF12 agonist | HEK293 Gal4-LXR luciferase reporter, 24 h | activation, % at 6.8 µM | 3,300 tested, under 10 active;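 active means mean activation of the triplicate above a set limit carried over from the primary screen, none filed active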
An asterisk follows results filed as active. Most compounds without a hit are left out; they make up all but 4.8% or so of the library.

O=C(COc1ccc(S(=O)(=O)Nc2ccccc2)cc1)NCc1cccnc1 was read as hcDAF-12 act -1.3, SMARCA2 act -2.6, DAX1 inh-1 -1.2, DAX1 inh-2 0.0, ssDAF12 agonist -0.9 and hgDAF12 agonist -2.5.
Screening Fc1ccc2nc(Nc3nc4cc5c(cc4s3)OCCO5)sc2c1 returned hcDAF-12 act 1.8, SMARCA2 act 6.4, DAX1 inh-1 4.2*, DAX1 inh-2 1.0, ssDAF12 agonist 1.5*, hgDAF12 agonist 14.6*, hgDAF12 ag 5.2 and LXRb DAF12 ctr 0.9.
For O=[N+]([O-])c1ccccc1Sc1nccn1Cc1ccccc1 the results were hcDAF-12 act 1.7, SMARCA2 act 0.3, DAX1 inh-1 -1.2, DAX1 inh-2 -0.5, ssDAF12 agonist 0.2 and hgDAF12 agonist -1.8.
CC(=O)Nc1ccc(N=Nc2c(C)[nH]n(C(N)=S)c2=O)cc1 was read as hcDAF-12 act 0.7, SMARCA2 act 1.7, DAX1 inh-1 0.6, DAX1 inh-2 0.8, ssDAF12 agonist -1.0 and hgDAF12 agonist 0.8.
Screening CCCCSc1nc2c(cnn2-c2ccccc2)c(=O)n1N returned hcDAF-12 act 3.0, SMARCA2 act 1.3, DAX1 inh-1 2.6, DAX1 inh-2 1.3, ssDAF12 agonist -0.7, hgDAF12 agonist 18.5*, hgDAF12 ag 13.6* and LXRb DAF12 ctr 0.5.
Screening Cc1ccnc(NC(=O)C2COc3ccccc3O2)c1 (stereo not given) returned hcDAF-12 act 3.2, SMARCA2 act 3.5, DAX1 inh-1 3.8*, DAX1 inh-2 2.9, ssDAF12 agonist 0.2, hgDAF12 agonist 13.7*, hgDAF12 ag 16.9* and LXRb DAF12 ctr 0.8.
Screening CC1=C(C(=O)N(C(C)C)C(C)C)CC(CC(=O)NCc2cccc3ccccc23)C(=O)N1Cc1ccc(F)cc1 (stereo not given) returned hcDAF-12 act 0.1, SMARCA2 act 0.2, DAX1 inh-1 -0.2, ssDAF12 agonist -1.2 and hgDAF12 agonist 0.8.
For Cc1cc(C)n2nc(SCc3nnc(SCc4ccccc4Cl)s3)nc2n1 the results were hcDAF-12 act -1.7, SMARCA2 act -0.5, DAX1 inh-1 0.7, DAX1 inh-2 0.7, ssDAF12 agonist -1.7 and hgDAF12 agonist -0.3.
`CCOC(=O)C1CCCN(C(=O)c2ccc3nc(-c4cccc(OC)c4)oc3c2)C1` (stereo not given) gave hcDAF-12 act 3.3, SMARCA2 act 2.2, DAX1 inh-1 -3.5, DAX1 inh-2 -1.8, ssDAF12 agonist -0.2, hgDAF12 agonist 14.4*, hgDAF12 ag 11.6* and LXRb DAF12 ctr 0.5.
Screening N=c1oc2ccccc2cc1C(=O)NC1CCCCCC1 returned hcDAF-12 act 1.9, SMARCA2 act 3.3, DAX1 inh-1 1.5, DAX1 inh-2 0.2, ssDAF12 agonist 0.3, hgDAF12 agonist 14.0*, hgDAF12 ag 14.0* and LXRb DAF12 ctr 0.7.
COc1ccc(C(=O)O/N=C(\C)c2nccs2)cc1 was read as hcDAF-12 act -0.2, SMARCA2 act 6.8, DAX1 inh-1 0.0, DAX1 inh-2 -0.7, ssDAF12 agonist -1.5 and hgDAF12 agonist 2.5.
`COc1cccc2c1C(=O)O/C2=C/c1ccc2c(c1)OCO2` gave hcDAF-12 act 4.6, SMARCA2 act 3.2, DAX1 inh-1 3.6, DAX1 inh-2 3.5, ssDAF12 agonist 1.2*, hgDAF12 agonist 16.3*, hgDAF12 ag 14.3* and LXRb DAF12 ctr 1.2.
CN(CC(=O)NC1CCN(Cc2ccccc2)CC1)S(=O)(=O)c1ccc2c(c1)c(=O)n(C)c(=O)n2C was read as hcDAF-12 act -1.9, SMARCA2 act -4.8, DAX1 inh-1 0.1, DAX1 inh-2 -0.5, ssDAF12 agonist -1.9 and hgDAF12 agonist 3.2.
`COc1ccc(/C=C/C2=NNC(=O)CC2)cc1` gave hcDAF-12 act -0.3, SMARCA2 act 0.8, DAX1 inh-1 0.7, DAX1 inh-2 -0.5, ssDAF12 agonist 0.0, hgDAF12 agonist 13.8*, hgDAF12 ag 7.1 and LXRb DAF12 ctr 0.2.
For Cc1ccc2nc(NC(=O)C3CC3C)sc2c1 (stereo not given) the results were hcDAF-12 act 4.6, SMARCA2 act 3.5, DAX1 inh-1 0.6, DAX1 inh-2 0.8, ssDAF12 agonist 0.3, hgDAF12 agonist 14.2*, hgDAF12 ag 11.9* and LXRb DAF12 ctr 0.6.
